In PubChem BioAssay (NCATS):
Results filed as inconclusive are left out. Unmarked numbers belong to inactive results. Calls come from the whole dose curve; as a rule, active = well fitted cell-killing curve with a large enough effect; inconclusive = small, poorly fitted or top-dose-only effect, or effect the other way; inactive = no such curve, though single readings can be large or run the other way.

assay: Viability qHTS for spleen associated tyrosine kinase inhibitor (SYKi) naive MV4-11 cells (AID 1963823); conditions: MV4-11 AML viability, CellTiter-Glo luminescence, 72 h; series mostly up to 45 µM; viability (% of control): at the top concentration; note: nearly all actives have a fitted effect of over 40% in size
How it was run: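 SYK inhibitor-naive MV4-11 cells, 500 per well, exposed to compounds for 72 hr at 37 C, 5% CO2. Viability read as CellTiter-Glo luminescence after 10 min at room temperature.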

SMILES | viability (% of control)
CC(=O)C1CCC(=O)N1Cc1ccccc1 (centres undefined) | 78.7%
C=C1CC2[C@]3(C)C(=C(O)C(=O)[C@@]2(C)[C@]2(C(=O)OC)C(=O)C(C)OC(=O)[C@@]12C)C(C)(C)C(=O)CC3O (some centres undefined) | 59.7% [at 17.3 µM]
CN1CCC(Nc2nc(Nc3ccc(Oc4ccccc4)cc3)c3c(=O)[nH]cc(Br)c3n2)CC1 | 0.873%
CC(C)c1c(NC(=O)Nc2ccc(Cl)cc2)c(=O)n(-c2ccccc2)n1C | 61.4%
Cc1c(C2=CCN(C(=O)N(C)C(C)C)CC2)nnn1-c1cccnc1F | 55%
C=C(CC/C=C(\C)C(=O)O)C1(O)CC=C(C)CC1 (centres undefined) | 79.6%
Cc1cc(Cl)ccc1COc1ccnn1-c1cc(C(=O)O)ccn1 | 78.9%
C=C1CCC(OC(C)=O)C2(C)CC3OC(=O)C(C)=C3CC12 (centres undefined) | 91.5%
CC1(C)CC[C@]2(C(=O)O[C@@H]3O[C@H](CO)[C@@H](O)[C@H](O)[C@H]3O)CC[C@]3(C)C(=CCC4[C@@]5(C)C[C@@H](O)[C@H](O)C(C)(C)C5CC[C@]43C)C2[C@@H]1O (some centres undefined) | 65.1% [at 17.3 µM]
C=CC(C)(O)CC/C=C(/C)COC(=O)C(C)C1CCC(C)(C=C)O1 (centres undefined) | 60.9%
Cc1ccccc1Sc1ccc(/C=C2\SC(=S)NC2=O)cc1[N+](=O)[O-] | 67.5%
C[C@H]1CC(=O)C2=C(C1)C(O)C(O)[C@@]1(O)[C@H]2C(=O)c2cccc(O)c2[C@@H]1O (some centres undefined) | 65.5%
CC(C)S(=O)(=O)N[C@H]1CCOC[C@@H]1c1ccc(-c2ccc(C#N)s2)cc1 | 59.3%
CC(C/C=C/C(C)(C)O)C1CCC(C)(O)C(O)C1 (centres undefined) | 86.1%
